Our source for the growth values is PubChem BioAssay (NCI).

Each structure is given as a SMILES string. Where “and” joins values, the source holds several entries; their conditions need not be identical. Identical values can stand only once. Compounds without any hit were thinned out: in the full panel of roughly 83,000, 20% have a hit.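 The test compound was applied at a single concentration to cells in 96-well plates for 48 hours, and percent growth was recorded.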 Some compounds were tested as several samples or in several runs, with calls that do not always agree. Calls of active or inactive are those of the source.

The test system of one experiment is NCI-H23 lung. The experiment in a line: NCI-60 one-dose screen, 48 h (100 = growth as untreated, 0 = no growth, -100 = all killed). The settings on record: 0.25 µM. The method, then: Growth inhibition of the NCI-H23 human Non-Small Cell Lung tumor cell line is measured as a screen for anti-cancer activity. Cells are grown in 96 well plates and exposed to the test compound for 48 hours. Compounds are tested at a single concentration, which is 10^-5 M for most compounds. The reported endpoint is percent growth (GI% or GIPRCNT), where numbers from 0 - 100% represent growth inhibition, and numbers from -100% - 0 represent cell death. For example, a value of 40 represents 60% growth inhibition. A value of 0 means no net growth occurred over the course of the experiment. A value of -40 indicates 40% of cells at the beginning of the experiment died by the end of the experiment. A value of -100 means all cells are dead at the end of the experiment.
NCI-60 Human Tumor Cell Lines Screen was performed using the standard one-dose NCI protocol, which is described in more detail at https://dtp.cancer.gov/discovery_development/nci-60/default.htm.
Compounds with GIPRCNT values below 10 were considered active. Activity score was based on GIPRCNT using the following formula: […]
Score is 0 for GIPRCNT values of 100 or above, 50 for GIPRCNT values of 0, and 100 for GIPRCNT values of -100.
On to `CCCCCCCCCCCCCCCc1ccc(Cl)c(O)c1Cl` (tested in a mixture with another compound), for which the growth was 19.1% (inactive).

Still in this experiment, the particulars now being: 1 µM.
Consider `CNC(=O)c1cc(Oc2ccc(CC(=O)Nc3cc(C(C)(C)C)nn3C)cc2)ccn1`, for which the growth was 50% (inactive).

Still in this experiment, the particulars now being: 10 µM.
For `Cc1[nH]c(-c2nc3ccccc3[nH]2)c(C)c1C(=O)NC(C)C1CCCCC1` (stereo not given), the growth is 87.1% (inactive).

On to `CCCCCCCCCCCCCCCc1ccc(Cl)c(O)c1Cl` (tested in a mixture with another compound), for which the growth was 88.8% (inactive).

Turning to `CC#C[C@]1(O)CC[C@H]2[C@@H]3CCC4=CC(=O)CCC4=C3[C@@H](c3ccc4c(c3)OCO4)C[C@@]21C`, the growth was 82.8% (inactive).

For `CNC(=O)c1cc(Oc2ccc(CC(=O)Nc3cc(C(C)(C)C)nn3C)cc2)ccn1`, the growth is 49% (inactive).

The experiment is the same for the next values; noted with them: 10 µM unless noted.
Consider `CN(C)c1ccc2nc3ccc(=[N+](C)C)cc-3sc2c1`, for which the growth was 12.5% (inactive) and 8.52% (active) and 28% (inactive).

Regarding `CC(/C=N/N1C(=O)c2ccccc2C1=O)c1ccccc1` (stereo not given), the growth is 108% (inactive).

Consider `COc1ccc(Cn2c(NCCN=C(N)N)nc(=O)n(Cc3ccc(F)cc3)c2=O)cc1`, for which the growth was 102% (inactive) and 89.5% (inactive).

As for `CCN1CCN(CCNc2nccc(-c3c(-c4cccc(O)c4)nc4sccn34)n2)S1(=O)=O`, the growth was 87.1% (inactive) and 88.3% (inactive).

`CN(C)CCCN1c2ccccc2Sc2ccc(Cl)cc21`: the growth was 90.4% (inactive) and 112% (inactive) and 111% (inactive).

With `Cc1nn(-c2ccccc2)nc1C(=O)Nc1ccccc1C(=O)NCC1CC1`, the growth is 102% (inactive) and 77.6% (inactive).

As for `CC(C)(C)c1ccc(O)c(CNC2CCCCC2)c1`, the growth was 96.6% (inactive) and 90.8% (inactive).

For the compound `CCN(CC)CCC(CNc1c2ccc([N+](=O)[O-])cc2nc2cc(OC)c(OC)cc12)c1ccccc1` (stereo not given), the growth was -86.4% (active) and -71.3% (active).

As to `OC1CCC(Oc2cccc3cnc(Nc4ccc5nc[nH]c5c4)nc23)CC1` (stereo not given), the growth is -21.5% (active) and 25.5% (inactive).

With `Cc1c(Cl)cccc1NCN1C(=O)c2ccccc2C1=O`, the growth was 102% (inactive).

For `Nc1n[nH]c(=S)n1-c1ccc(Cl)cc1`, the growth is 95.9% (inactive).

With `Cn1cnc([N+](=O)[O-])c1Sc1ncnc2nc[nH]c12`, the growth is 72.9% (inactive) and 79.9% (inactive).

On to `CC(C)C(=O)Nc1ccc([N+](=O)[O-])c(C(F)(F)F)c1`, for which the growth is 89.5% (inactive) and 93.9% (inactive).

As for `CC(C)Cc1ccc(C(C)C(=O)NCc2ccc(Cn3c(=O)sn(CCCCl)c3=O)cc2)cc1` (stereo not given), the growth is 96.7% (inactive) and -59.1% (active).

On to `O=C(Nc1cccc(Cl)c1)c1cc2ccccc2cc1O`, for which the growth was 4.9% (active) and 9.55% (active).

Consider `Cc1ccc(S(=O)(=O)NCN2C(=O)c3ccccc3C2=O)cc1`, for which the growth is 103% (inactive).

Take `COC(=O)[C@H]1CCCN1C(=O)C1CCCN1C(=O)[C@@H](Cc1ccccc1)NC(=S)Nc1cc(C(F)(F)F)cc(C(F)(F)F)c1` (stereo not given in full): the growth is 108% (inactive) and 96.5% (inactive).

With `COc1ccc2ccccc2c1/C=N/N1CCCCC1`, the growth is 97.2% (inactive).

Turning to `OC(CSc1ccccc1)CN1CCN(c2cccc(Cl)c2)CC1` (stereo not given), the growth was 104% (inactive) and 96.6% (inactive).

As for `O=C(Nc1ccc(Br)cc1)c1cc(Br)ccc1O`, the growth was 0.675% (active) and -16.7% (active).

For `Cc1ccc2nc3c(nc2c1)-c1cccc2cccc-3c12`, the growth was 89.5% (inactive).

`Cc1cccc(/C=C\C(=O)c2ccccc2)c1`: the growth is 93.5% (inactive) and 101% (inactive).

On to `COc1cc(Nc2nc3ccccc3nc2NS(=O)(=O)c2ccc(NC(=O)c3ccc(C)c(OC)c3)cc2)cc(OC)c1`, for which the growth was 48.3% (inactive) and 19.8% (inactive).

`Cc1ccc(S(=O)(=O)Nc2ccc3cc([N+](=O)[O-])ccc3c2[N+](=O)[O-])cc1`: the growth was 65.7% (inactive) and 92.6% (inactive).

For `Cc1n[nH]c(=O)n(/N=C\c2c[nH]c3ccccc23)c1=O`, the growth was 102% (inactive).

For `COc1ccccc1NC(=O)OCC#CCOC(=O)Nc1ccccc1OC`, the growth is 101% (inactive) and 95.5% (inactive).

For `CCOC(=O)C(C(=O)OCC)C(c1ccccc1)N1CCN(c2ccccc2)CC1` (stereo not given), the growth was 107% (inactive) and 114% (inactive).

In the case of `Nc1ccc(N=Nc2ccc(S(=O)(=O)O)cc2)cc1S(=O)(=O)O`, the growth was 95.6% (inactive) and 99.8% (inactive).

On to `O=[N+]([O-])c1ccccc1/C=N\Nc1ccccc1`, for which the growth is 75.3% (inactive) and 88.1% (inactive).

With `O=C(N/N=C/c1ccc2c(c1)OCO2)c1ccncc1`, the growth was 99% (inactive) and 101% (inactive).

Turning to `CC(C)N=c1cc2n(-c3ccc(Cl)cc3)c3ccccc3nc-2cc1Nc1ccc(Cl)cc1`, the growth is -15.1% (active) and -62% (active) and -35.6% (active).

The experiment is the same for the next values; noted with them: 30 µM.
As for `CNC(=O)c1cc(Oc2ccc(CC(=O)Nc3cc(C(C)(C)C)nn3C)cc2)ccn1`, the growth was 48.9% (inactive).

Staying with this experiment, now noted: 100 µM.
On to `Cc1[nH]c(-c2nc3ccccc3[nH]2)c(C)c1C(=O)NC(C)C1CCCCC1` (stereo not given), for which the growth is -84.8% (active).

With `CC#C[C@]1(O)CC[C@H]2[C@@H]3CCC4=CC(=O)CCC4=C3[C@@H](c3ccc4c(c3)OCO4)C[C@@]21C`, the growth was -8.63% (active).
